# Results as given in the supplement of paper PMC4466140.
# Key:
# Assay in all cases: SPOT peptide array binding signal intensity (averaged, normalized) (arbitrary units (background-subtracted, floor 0; scale differs between SH3 domains)); higher = stronger binding of the SH3 domain to the peptide
# AgAbp1 = biological target: AgAbp1
# Experimental: (§1)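 GST-tagged SH3 domains from S. cerevisiae (Sc), A. gossypii (Ag), C. albicans (Ca) and S. pombe (Sp) were incubated at 10 ug/ml overnight at 4 C on cellulose SPOT membranes carrying 292 synthetic 15-mer peptides mined from the S. cerevisiae proteome (cysteines replaced by serines). Binding was detected with anti-GST antibody, HRP secondary and chemiluminescence, quantified with Genespotter, and reported as normalized spot intensities averaged over biological replicates.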
# AgBbc1 = biological target: AgBbc1
# Experimental: as §1
# AgBem1-D1 = biological target: AgBem1-D1
# Experimental: as §1
# AgBzz1-D1 = biological target: AgBzz1-D1
# Experimental: as §1
# AgBzz1-D2 = biological target: AgBzz1-D2
# Experimental: as §1
# AgCyk3 = biological target: AgCyk3
# Experimental: as §1
# AgFus1 = biological target: AgFus1
# Experimental: as §1
# AgHof1 = biological target: AgHof1
# Experimental: as §1
# AgHse1 = biological target: AgHse1
# Experimental: as §1
# AgLsb1 = biological target: AgLsb1
# Experimental: as §1
# AgLsb4 = biological target: AgLsb4
# Experimental: as §1
# AgMyo5 = biological target: AgMyo5
# Experimental: as §1
# AgNbp2 = biological target: AgNbp2
# Experimental: as §1
# AgRvs167 = biological target: AgRvs167
# Experimental: as §1
# AgSho1 = biological target: AgSho1
# Experimental: as §1
# AgSla1-D1-D2 = biological target: AgSla1-D1-D2
# Experimental: as §1
# AgSla1-D3 = biological target: AgSla1-D3
# Experimental: as §1
# CaAbp1-D1 = biological target: CaAbp1-D1
# Experimental: as §1
# CaAbp1-D2 = biological target: CaAbp1-D2
# Experimental: as §1
# CaBbc1 = biological target: CaBbc1
# Experimental: as §1
# CaBem1-D1 = biological target: CaBem1-D1
# Experimental: as §1
# CaBzz1-D1 = biological target: CaBzz1-D1
# Experimental: as §1
# CaBzz1-D2 = biological target: CaBzz1-D2
# Experimental: as §1
# CaCyk3 = biological target: CaCyk3
# Experimental: as §1
# CaFus1 = biological target: CaFus1
# Experimental: as §1
# CaHof1 = biological target: CaHof1
# Experimental: as §1
# CaHse1 = biological target: CaHse1
# Experimental: as §1
# CaLsb1 = biological target: CaLsb1
# Experimental: as §1
# CaLsb4 = biological target: CaLsb4
# Experimental: as §1
# CaMyo5 = biological target: CaMyo5
# Experimental: as §1
# CaNbp2 = biological target: CaNbp2
# Experimental: as §1
# CaRvs167 = biological target: CaRvs167
# Experimental: as §1
# CaRvs167-3 = biological target: CaRvs167-3
# Experimental: as §1
# CaSho1 = biological target: CaSho1
# Experimental: as §1
# CaSla1-D1-D2 = biological target: CaSla1-D1-D2
# Experimental: as §1
# CaSla1-D3 = biological target: CaSla1-D3
# Experimental: as §1
# ScAbp1 = biological target: ScAbp1
# Experimental: as §1
# ScBbc1 = biological target: ScBbc1
# Experimental: as §1
# ScBem1-D1 = biological target: ScBem1-D1
# Experimental: as §1
# ScBzz1-D1 = biological target: ScBzz1-D1
# Experimental: as §1
# ScBzz1-D2 = biological target: ScBzz1-D2
# Experimental: as §1
# ScCyk3 = biological target: ScCyk3
# Experimental: as §1
# ScFus1 = biological target: ScFus1
# Experimental: as §1
# ScHof1 = biological target: ScHof1
# Experimental: as §1
# ScHse1 = biological target: ScHse1
# Experimental: as §1
# ScLsb1 = biological target: ScLsb1
# Experimental: as §1
# ScLsb2 = biological target: ScLsb2
# Experimental: as §1
# ScLsb3 = biological target: ScLsb3
# Experimental: as §1
# ScLsb4 = biological target: ScLsb4
# Experimental: as §1
# ScMyo3 = biological target: ScMyo3
# Experimental: as §1
# ScMyo5 = biological target: ScMyo5
# Experimental: as §1
# ScNbp2 = biological target: ScNbp2
# Experimental: as §1
# ScPex13 = biological target: ScPex13
# Experimental: as §1
# ScRvs167 = biological target: ScRvs167
# Experimental: as §1
# ScSho1 = biological target: ScSho1
# Experimental: as §1
# ScSla1-D1-D2 = biological target: ScSla1-D1-D2
# Experimental: as §1
# ScSla1-D3 = biological target: ScSla1-D3
# Experimental: as §1
# SpAbp1-D1 = biological target: SpAbp1-D1
# Experimental: as §1
# SpBbc1 = biological target: SpBbc1
# Experimental: as §1
# SpBzz1-D1 = biological target: SpBzz1-D1
# Experimental: as §1
# SpBzz1-D2 = biological target: SpBzz1-D2
# Experimental: as §1
# SpCyk3 = biological target: SpCyk3
# Experimental: as §1
# SpHof1 = biological target: SpHof1
# Experimental: as §1
# SpHof1-2 = biological target: SpHof1-2
# Experimental: as §1
# SpHof1-3 = biological target: SpHof1-3
# Experimental: as §1
# SpHse1 = biological target: SpHse1
# Experimental: as §1
# SpLsb1 = biological target: SpLsb1
# Experimental: as §1
# SpLsb4 = biological target: SpLsb4
# Experimental: as §1
# SpMyo1 = biological target: SpMyo1
# Experimental: as §1
# SpNbp2 = biological target: SpNbp2
# Experimental: as §1
# SpPex13 = biological target: SpPex13
# Experimental: as §1
# SpRvs167 = biological target: SpRvs167
# Experimental: as §1
# SpSla1-D1-D2 = biological target: SpSla1-D1-D2
# Experimental: as §1
# SpSla1-D3 = biological target: SpSla1-D3
# Experimental: as §1
binder,measurement,setting,value
KLSRGRYGLPLSSRP,SPOT peptide array binding signal intensity,AgAbp1,34
same,SPOT peptide array binding signal intensity,AgBbc1,30
same,SPOT peptide array binding signal intensity,AgBem1-D1,37
same,SPOT peptide array binding signal intensity,AgBzz1-D1,59
same,SPOT peptide array binding signal intensity,AgBzz1-D2,55.5
same,SPOT peptide array binding signal intensity,AgCyk3,7.5
same,SPOT peptide array binding signal intensity,AgFus1,65
same,SPOT peptide array binding signal intensity,AgHof1,20.5
same,SPOT peptide array binding signal intensity,AgHse1,187
same,SPOT peptide array binding signal intensity,AgLsb1,63
same,SPOT peptide array binding signal intensity,AgLsb4,29
same,SPOT peptide array binding signal intensity,AgMyo5,≤ 0
same,SPOT peptide array binding signal intensity,AgNbp2,39
same,SPOT peptide array binding signal intensity,AgRvs167,4.33
same,SPOT peptide array binding signal intensity,AgSho1,6
same,SPOT peptide array binding signal intensity,AgSla1-D1-D2,41
same,SPOT peptide array binding signal intensity,AgSla1-D3,3.75
same,SPOT peptide array binding signal intensity,CaAbp1-D1,380
same,SPOT peptide array binding signal intensity,CaAbp1-D2,273
same,SPOT peptide array binding signal intensity,CaBbc1,101
same,SPOT peptide array binding signal intensity,CaBem1-D1,19
same,SPOT peptide array binding signal intensity,CaBzz1-D1,146
same,SPOT peptide array binding signal intensity,CaBzz1-D2,100
same,SPOT peptide array binding signal intensity,CaCyk3,6.5
same,SPOT peptide array binding signal intensity,CaFus1,86
same,SPOT peptide array binding signal intensity,CaHof1,0.5
same,SPOT peptide array binding signal intensity,CaHse1,2
same,SPOT peptide array binding signal intensity,CaLsb1,1.5
same,SPOT peptide array binding signal intensity,CaLsb4,37
same,SPOT peptide array binding signal intensity,CaMyo5,2
same,SPOT peptide array binding signal intensity,CaNbp2,110
same,SPOT peptide array binding signal intensity,CaRvs167,6.5
same,SPOT peptide array binding signal intensity,CaRvs167-3,13.5
same,SPOT peptide array binding signal intensity,CaSho1,59.5
same,SPOT peptide array binding signal intensity,CaSla1-D1-D2,≤ 0
same,SPOT peptide array binding signal intensity,CaSla1-D3,0.25
same,SPOT peptide array binding signal intensity,ScAbp1,24
same,SPOT peptide array binding signal intensity,ScBbc1,8.5
same,SPOT peptide array binding signal intensity,ScBem1-D1,14
same,SPOT peptide array binding signal intensity,ScBzz1-D1,21
same,SPOT peptide array binding signal intensity,ScBzz1-D2,20
same,SPOT peptide array binding signal intensity,ScCyk3,59
same,SPOT peptide array binding signal intensity,ScFus1,102
same,SPOT peptide array binding signal intensity,ScHof1,≤ 0
same,SPOT peptide array binding signal intensity,ScHse1,754
same,SPOT peptide array binding signal intensity,ScLsb1,89
same,SPOT peptide array binding signal intensity,ScLsb2,7
same,SPOT peptide array binding signal intensity,ScLsb3,16
same,SPOT peptide array binding signal intensity,ScLsb4,15
same,SPOT peptide array binding signal intensity,ScMyo3,6
same,SPOT peptide array binding signal intensity,ScMyo5,8.5
same,SPOT peptide array binding signal intensity,ScNbp2,86.5
same,SPOT peptide array binding signal intensity,ScPex13,7.25
same,SPOT peptide array binding signal intensity,ScRvs167,12.8
same,SPOT peptide array binding signal intensity,ScSho1,112
same,SPOT peptide array binding signal intensity,ScSla1-D1-D2,91.5
same,SPOT peptide array binding signal intensity,ScSla1-D3,2
same,SPOT peptide array binding signal intensity,SpAbp1-D1,146
same,SPOT peptide array binding signal intensity,SpBbc1,2
same,SPOT peptide array binding signal intensity,SpBzz1-D1,163
same,SPOT peptide array binding signal intensity,SpBzz1-D2,≤ 0
same,SPOT peptide array binding signal intensity,SpCyk3,6.5
same,SPOT peptide array binding signal intensity,SpHof1,88.8
same,SPOT peptide array binding signal intensity,SpHof1-2,10.5
same,SPOT peptide array binding signal intensity,SpHof1-3,326
same,SPOT peptide array binding signal intensity,SpHse1,150
same,SPOT peptide array binding signal intensity,SpLsb1,110
same,SPOT peptide array binding signal intensity,SpLsb4,48.5
same,SPOT peptide array binding signal intensity,SpMyo1,2
same,SPOT peptide array binding signal intensity,SpNbp2,38
same,SPOT peptide array binding signal intensity,SpPex13,1
same,SPOT peptide array binding signal intensity,SpRvs167,4.33
same,SPOT peptide array binding signal intensity,SpSla1-D1-D2,≤ 0
same,SPOT peptide array binding signal intensity,SpSla1-D3,≤ 0
YRRKSIPFAPHQITA,SPOT peptide array binding signal intensity,AgAbp1,34
same,SPOT peptide array binding signal intensity,AgBbc1,11.5
same,SPOT peptide array binding signal intensity,AgBem1-D1,21.5
same,SPOT peptide array binding signal intensity,AgBzz1-D1,99.5
same,SPOT peptide array binding signal intensity,AgBzz1-D2,34
same,SPOT peptide array binding signal intensity,AgCyk3,1
same,SPOT peptide array binding signal intensity,AgFus1,131
same,SPOT peptide array binding signal intensity,AgHof1,5.5
same,SPOT peptide array binding signal intensity,AgHse1,162
same,SPOT peptide array binding signal intensity,AgLsb1,25.8
same,SPOT peptide array binding signal intensity,AgLsb4,24
same,SPOT peptide array binding signal intensity,AgMyo5,≤ 0
same,SPOT peptide array binding signal intensity,AgNbp2,62.5
same,SPOT peptide array binding signal intensity,AgRvs167,3.67
same,SPOT peptide array binding signal intensity,AgSho1,16.5
same,SPOT peptide array binding signal intensity,AgSla1-D1-D2,39
same,SPOT peptide array binding signal intensity,AgSla1-D3,2.5
same,SPOT peptide array binding signal intensity,CaAbp1-D1,187
same,SPOT peptide array binding signal intensity,CaAbp1-D2,116
same,SPOT peptide array binding signal intensity,CaBbc1,41.5
same,SPOT peptide array binding signal intensity,CaBem1-D1,24
same,SPOT peptide array binding signal intensity,CaBzz1-D1,182
same,SPOT peptide array binding signal intensity,CaBzz1-D2,148
same,SPOT peptide array binding signal intensity,CaCyk3,6
same,SPOT peptide array binding signal intensity,CaFus1,159
same,SPOT peptide array binding signal intensity,CaHof1,2
same,SPOT peptide array binding signal intensity,CaHse1,16.8
same,SPOT peptide array binding signal intensity,CaLsb1,3
same,SPOT peptide array binding signal intensity,CaLsb4,13
same,SPOT peptide array binding signal intensity,CaMyo5,0.5
